Screens: PubChem BioAssay, National Center for Advancing Translational Sciences (NCATS)
In the library only some 3.4% were active in any assay of this set; here they are far more common.
VDR inhibitor – blocks the human vitamin D receptor; P11473; VDR-SRC2-3 peptide fluorescence polarization, 2 h; Potency, µM, actives largely listed as inhibitors; 400,000 tested, 0.93% active
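Two reagent solutions held at 4 deg C in the dark were dispensed, compounds pinned at 23 nl, and the mixture incubated 2 h at room temperature. Read-out: fluorescence polarization of VDR–SRC2-3 peptide binding.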
GLS inh – glutaminase GLS (human) inhibition | 410,000 tested, 0.21% active | AID 624170 | GLS enzymatic activity, qHTS titration | Potency, µM (doses to about 45.5 µM), hits mostly inhibitors
Target sequence (O94925 whole entry, looked up): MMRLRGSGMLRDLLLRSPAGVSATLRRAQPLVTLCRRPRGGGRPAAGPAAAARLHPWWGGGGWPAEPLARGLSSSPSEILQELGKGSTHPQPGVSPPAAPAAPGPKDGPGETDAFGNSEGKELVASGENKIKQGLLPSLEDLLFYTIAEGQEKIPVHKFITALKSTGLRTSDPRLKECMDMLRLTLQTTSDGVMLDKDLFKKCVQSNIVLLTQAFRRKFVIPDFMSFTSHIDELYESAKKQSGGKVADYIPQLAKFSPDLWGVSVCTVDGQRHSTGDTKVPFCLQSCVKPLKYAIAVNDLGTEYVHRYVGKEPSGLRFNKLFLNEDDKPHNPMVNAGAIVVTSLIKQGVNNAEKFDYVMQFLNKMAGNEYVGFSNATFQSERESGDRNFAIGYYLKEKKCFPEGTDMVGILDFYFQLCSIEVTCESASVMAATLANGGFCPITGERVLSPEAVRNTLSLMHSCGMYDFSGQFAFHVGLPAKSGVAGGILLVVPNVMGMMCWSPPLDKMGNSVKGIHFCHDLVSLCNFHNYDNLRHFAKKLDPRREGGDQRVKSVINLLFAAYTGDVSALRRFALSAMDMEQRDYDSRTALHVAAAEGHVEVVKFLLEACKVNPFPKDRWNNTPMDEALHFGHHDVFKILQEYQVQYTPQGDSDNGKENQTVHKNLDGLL
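Assay buffer: 45 mM KH2PO4 pH 8.2, 0.02% Tween-20. hKGA acts on L-glutamine (1 mM solution added); product glutamate is reported by an oxidase/peroxidase Amplex Red coupling, with fluorescence taken at baseline and 30 min.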
Mito fusion yeast – inhibitors of mitochondrial division or activators of mitochondrial fusion; S. cerevisiae fusion-defective mutant growth rescue, CellTiterGlo 48 h; Potency, µM (series often up to 46.1 µM), most hits filed as activators; 320,000 tested, 0.23% active; further: nearly all actives have a fitted effect of over 45% in size
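Compounds are tested for their ability to restore growth of mitochondrial fusion-defective yeast strains at non-permissive 37C in YPEG medium over 48 hours. Viability is quantified by luciferase luminescence.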
PKM2 act – PKM2 (human) enzyme activation; P14618; purified PKM2, Kinase-Glo ATP luminescence, activation; response scale: 0% is enzyme alone, no compound; Potency, µM (doses to about 57.5 µM), actives largely listed as activators; 260,000 tested, 0.34% active; further: nearly all actives have a fitted effect of over 55% in size
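Purified hPK-M2 (>95% pure) converted ADP (0.1 mM final) to ATP with 0.5 mM PEP in 50 mM imidazole pH7.2, KCl, MgCl2, Tween 20, BSA; 1 h at room temperature. ATP detected by Kinase-Glo luminescence.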
PLK1 PBD block – inhibitors of human PLK1 polo-box domain binding; P53350; Plk1 PBD binding of FITC phosphopeptide, fluorescence polarization; Potency, µM, usual class: inhibitors; 360,000 tested, 2.8% active; AID 720504; further: series mostly up to about 57 µM; nearly all actives have a fitted effect of over 65% in size
KAT2A inh – inhibitors of human GCN5L2 histone acetyltransferase. Q92830. GCN5L2 HAT assay, ThioGlo1 CoA-SH fluorescence. Potency, µM (titrated, usually from 58.9 µM), hits mostly inhibitors. 390,000 tested, 0.21% active. AID 504327
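Titration-based screen in which CoA formation is detected via maleimide probe ThioGlo1 (50uM) turning fluorescent on thiol reaction; substrates H3(1-25) 75uM and acetyl-CoA 70uM, GCN5L2 20nM, 20 min incubation at room temperature.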
TbPYK inh – confirmation of Trypanosoma brucei pyruvate kinase inhibitors; shares compounds with PLK1 PBD block; recombinant TbPYK, Kinase-Glo ATP luminescence; Potency, µM (titrated, usually from 76.9 µM), usual class: inhibitors; 890 tested, 67% active; AID 720569; further: nearly all actives have a fitted effect of over 70% in size
TbPYK ADP-Glo – orthogonal confirmation of Trypanosoma brucei pyruvate kinase inhibitors. AID 720584. 890 tested, 62% active. shares compounds with PLK1 PBD block. recombinant TbPYK, ADP-Glo luminescence, 60 min. Potency, µM (top dose mostly 76.9 µM), usual class: inhibitors; further: nearly all actives have a fitted effect of over 75% in size
A number is an active result; [ ] = dose if it differs, or a comment. The call rests on the fitted dose curve; in most records, active means well fitted curve in the direction sought with a large enough effect; inconclusive means small, poorly fitted or top-dose-only effect, or another doubt; inactive means no such curve, though single readings can be large; an effect the other way counts as inactive or inconclusive.

Results for N=C1/C(=C/c2coc3ccccc3c2=O)C(=O)N=C2SC(c3ccco3)=NN12 ?
VDR inhibitor: inconclusive; GLS inh: inactive; Mito fusion yeast: inactive; PKM2 act: inactive; PLK1 PBD block: inconclusive; KAT2A inh: inactive

What do the screens show for `COc1cc(C2C(C#N)=C(SC)NC3=C2C(=O)CCC3)ccc1O` (stereo not given)?
VDR inhibitor: inactive; GLS inh: inactive; Mito fusion yeast: inactive; PKM2 act: inactive; PLK1 PBD block: inactive; KAT2A inh: inactive

What do the screens show for `Fc1cccc(Cc2c(-c3ccco3)nc3ccc(Br)cn23)c1`?
GLS inh: 16µM; PLK1 PBD block: 24µM; TbPYK inh: inconclusive; TbPYK ADP-Glo: inconclusive

What do the screens show for `Cc1ccc(CN2C(=O)CCC2(C)c2nnnn2Cc2ccccc2)cc1` (stereo not given)?
GLS inh: inactive; PLK1 PBD block: inactive

Results for O=C(CSc1ccc(-c2nc3ccccc3[nH]2)cn1)N1CCN(C(=O)c2ccco2)CC1 ?
VDR inhibitor: inconclusive; GLS inh: inactive; Mito fusion yeast: inactive; PKM2 act: inactive; PLK1 PBD block: 29.9µM; KAT2A inh: inactive; TbPYK inh: inconclusive; TbPYK ADP-Glo: inconclusive

What do the screens show for `COc1cccc(S(=O)(=O)N2CCN(Cc3ccc4c(c3)OCO4)CC2)c1`?
VDR inhibitor: inactive; GLS inh: inactive; Mito fusion yeast: inactive; PKM2 act: inactive; PLK1 PBD block: inactive; KAT2A inh: inactive

How did O=[N+]([O-])c1ccc(Sc2ncccn2)c([N+](=O)[O-])c1 do in these assays?
VDR inhibitor: inactive; GLS inh: inactive; Mito fusion yeast: inactive; PKM2 act: inactive; PLK1 PBD block: inactive; KAT2A inh: inactive

Results for C=C(C)CSC1=C(C#N)C(c2ccccc2Cl)CC(=O)N1 (stereo not given) ?
VDR inhibitor: inconclusive; GLS inh: inactive; Mito fusion yeast: inactive; PKM2 act: inactive; PLK1 PBD block: 13µM; KAT2A inh: inactive; TbPYK inh: 5µM; TbPYK ADP-Glo: 8.9µM

How did COc1cccc(-c2nc(CS(=O)(=O)CC(=O)NCc3ccc(C)cc3)c(C)o2)c1 do in these assays?
VDR inhibitor: inactive; GLS inh: inactive; KAT2A inh: inactive

How did CCCN1CCN(C(=O)c2ccc3[nH]c(C)c(C)c3c2)CC1 do in these assays?
GLS inh: inactive; PLK1 PBD block: inactive

What do the screens show for `COc1ccc(N2CSC3=C(C#N)C(c4cccc(OC)c4OC)CC(=O)N3C2)cc1` (stereo not given)?
VDR inhibitor: 20µM; GLS inh: inactive; Mito fusion yeast: inactive; PKM2 act: inactive; PLK1 PBD block: 7.5µM; KAT2A inh: inconclusive; TbPYK inh: 1.6µM; TbPYK ADP-Glo: 1.4µM

How did COc1cccc([C@@H]2Oc3ccc(OC)cc3C(=O)[C@H]2OC(=O)N[C@H]2CCCc3ccccc32)c1 do in these assays?
VDR inhibitor: inactive

How did O=C1OC(c2ccc3ccccc3c2O)(c2ccc3ccccc3c2O)c2ccccc21 do in these assays?
VDR inhibitor: inconclusive; GLS inh: 11.2µM; PLK1 PBD block: 4.74µM; TbPYK inh: 12.6µM; TbPYK ADP-Glo: 12.6µM

How did CC1(C)OC(=O)C(=Cc2ccc(-c3ccc(Cl)c(C(=O)O)c3)o2)C(=O)O1 do in these assays?
VDR inhibitor: inconclusive; GLS inh: inconclusive; Mito fusion yeast: inactive; PKM2 act: inactive; PLK1 PBD block: 1.7µM; KAT2A inh: inconclusive; TbPYK inh: 7.1µM; TbPYK ADP-Glo: 18µM

What do the screens show for `C=CCN1C(=O)N/C(=C/c2ccc(N3CCOCC3)o2)C1=O`?
Mito fusion yeast: inactive; PKM2 act: inconclusive; KAT2A inh: inactive

How did CC(=O)Nc1ccc2c(c1)Cc1cc(N3C(=O)C=CC3=O)ccc1-2 do in these assays?
VDR inhibitor: 28.2µM; GLS inh: inactive; PLK1 PBD block: 2.99µM; TbPYK inh: 8.91µM; TbPYK ADP-Glo: 6.31µM

What do the screens show for `Cc1ccc(CN2Cc3cccc4c3[C@@H](CC2=O)[C@H](O)[C@H](O)C4)cc1`?
VDR inhibitor: inactive; GLS inh: inactive; Mito fusion yeast: inactive; PLK1 PBD block: inactive; KAT2A inh: inactive

What do the screens show for `O=C1Nc2ccccc2C(=O)C1(Cl)Cc1ccccc1` (stereo not given)?
VDR inhibitor: 28µM; GLS inh: inconclusive; Mito fusion yeast: inactive; PKM2 act: inactive; PLK1 PBD block: 1.2µM; KAT2A inh: inactive; TbPYK inh: 3.2µM; TbPYK ADP-Glo: 13µM

What do the screens show for `COc1ccc(N2C(=O)/C(=C/N(C)C)NC2=S)cc1`?
VDR inhibitor: inactive; GLS inh: inconclusive; Mito fusion yeast: inactive; PKM2 act: inactive; PLK1 PBD block: inactive; KAT2A inh: inactive; TbPYK inh: 5.6µM; TbPYK ADP-Glo: 13µM

How did O=C1c2ccccc2C(=O)N1c1ccc(Cl)cc1 do in these assays?
Mito fusion yeast: inactive; PKM2 act: inactive; KAT2A inh: inactive

What do the screens show for `CCNC(=O)C1(C)CCCN(CCOc2ccc(OC)cc2)C1` (stereo not given)?
GLS inh: inactive; PLK1 PBD block: inactive

How did COC(=O)c1ccccc1-c1c2ccc(=N)cc-2oc2cc(N)ccc12 do in these assays?
VDR inhibitor: inactive; GLS inh: inactive; Mito fusion yeast: inactive; PLK1 PBD block: inconclusive; KAT2A inh: inconclusive

What do the screens show for `CCOC(=O)[C@@]12C[C@@H]1/C(=N/O)c1ccccc1O2`?
VDR inhibitor: inactive; KAT2A inh: inactive

How did C[C@@H]1CCCCO[C@H](CN(C)C(=O)C2CCCCC2)[C@@H](C)CN([C@H](C)CO)C(=O)c2cc(N(C)C)ccc2O1 do in these assays?
GLS inh: inactive; PLK1 PBD block: inconclusive; TbPYK inh: 28.2µM; TbPYK ADP-Glo: inconclusive

Results for NS(=O)(=O)c1ccc(N=Nc2c[nH]c(=O)c(O)c2)cc1 ?
VDR inhibitor: inconclusive; GLS inh: inactive; Mito fusion yeast: inactive; PKM2 act: inactive; PLK1 PBD block: inconclusive; KAT2A inh: inactive; TbPYK inh: inconclusive; TbPYK ADP-Glo: inactive

What do the screens show for `Cc1nc(SCC(=O)O)c(C#N)c(C)c1CC(=O)c1ccccc1`?
VDR inhibitor: inactive; GLS inh: inactive; Mito fusion yeast: inactive; PKM2 act: inactive; PLK1 PBD block: inactive; KAT2A inh: inactive; TbPYK inh: 5.6µM; TbPYK ADP-Glo: 11µM

Results for Cc1cc(C)c(S(=O)(=O)/N=C2/C=C(Sc3ncn[nH]3)C(=O)c3ccccc32)cc1C ?
VDR inhibitor: inconclusive; GLS inh: inactive; Mito fusion yeast: inactive; PKM2 act: inactive; PLK1 PBD block: 0.844µM; KAT2A inh: 11.2µM; TbPYK inh: 1.41µM; TbPYK ADP-Glo: 2.51µM
